For 19 compounds, inhibition results are on record in ChEMBL document CHEMBL1961873, “Compounds: GSK PKIS; Assays: Nanosyn kinase panel” (2012).

Assay [1] concerns the target Serine/threonine-protein kinase PAK 6 (Homo sapiens) (UniProt Q9NQU5). The settings on record: at 1 µM.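 Note: values are mean percent inhibition of PAK6 kinase.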
Assay [2] concerns Tyrosine-protein kinase ABL1 (Homo sapiens), P00519 [E255K]. The note with it: at 0.1 µM.
Assay [3] has the same test system. The note with it: at 1 µM.
Assay [4] relates to Tyrosine-protein kinase ABL1 (Homo sapiens), P00519 [H396P]. The settings on record: at 0.1 µM.
Assay [5] has the same test system. The note with it: at 1 µM.
Assay [6] deals with Tyrosine-protein kinase ABL1 (Homo sapiens), P00519 [M351T]. The settings on record: at 0.1 µM.
Assay [7] has the same test system. The settings on record: at 1 µM.
For assay [8], the system named is Tyrosine-protein kinase ABL1 (Homo sapiens), P00519 [Q252H]. The note with it: at 0.1 µM.
Assay [9] shares this test system. The settings on record: at 1 µM.
The subject of assay [10] is Tyrosine-protein kinase ABL1 (Homo sapiens), P00519 [T315I]. The note with it: at 0.1 µM.

Molecules are shown by their SMILES.

Sequence of Serine/threonine-protein kinase PAK 6 (Homo sapiens) (Q9NQU5 whole entry, looked up): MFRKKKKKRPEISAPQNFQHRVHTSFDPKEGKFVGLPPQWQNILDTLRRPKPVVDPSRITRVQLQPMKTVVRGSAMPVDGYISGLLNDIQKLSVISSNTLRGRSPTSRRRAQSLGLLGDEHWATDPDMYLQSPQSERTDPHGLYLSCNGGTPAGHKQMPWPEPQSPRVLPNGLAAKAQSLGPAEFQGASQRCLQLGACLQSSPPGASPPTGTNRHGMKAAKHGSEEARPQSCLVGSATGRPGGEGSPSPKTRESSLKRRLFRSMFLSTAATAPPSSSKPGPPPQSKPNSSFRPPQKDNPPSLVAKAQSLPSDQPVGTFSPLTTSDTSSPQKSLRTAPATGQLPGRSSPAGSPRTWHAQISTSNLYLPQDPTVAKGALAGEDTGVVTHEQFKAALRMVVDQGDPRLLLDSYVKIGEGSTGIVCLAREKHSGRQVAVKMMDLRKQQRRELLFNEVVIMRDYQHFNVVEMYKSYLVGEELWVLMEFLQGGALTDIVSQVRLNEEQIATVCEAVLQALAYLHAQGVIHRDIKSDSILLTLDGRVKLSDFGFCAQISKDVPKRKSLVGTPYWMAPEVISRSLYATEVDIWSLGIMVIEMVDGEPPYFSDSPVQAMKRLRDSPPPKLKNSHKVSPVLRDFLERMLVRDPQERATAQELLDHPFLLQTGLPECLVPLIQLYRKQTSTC

The inhibition is the drop in the measured response relative to a control, in per cent. Take `c1ccc(COc2ccc(Nc3ncnc4ccc(-c5ccco5)cc34)cc2)cc1`: the inhibition is 1.25% in assay [1]; -0.69% in assay [2]; 0.29% in [3]; 0.16% in assay [4]; 0.64% in assay [5]; 0.39% in assay [6]. Further, the inhibition amounted to 2.41% in assay [7], 0.54% in assay [8], 0.07% in assay [9] and 1.64% in [10].

Take `CCN1CCC(CC(=O)Nc2n[nH]c3nnc(-c4cccc(F)c4F)cc23)CC1`: the inhibition in assay [1] was 0.04%; in assay [2], 1.76%; in assay [3] it was 1.65%; in [4] it was 2.63%; in assay [5] it was 4.15%; in [6] it was -0.03%. The inhibition was determined as 3.11% in [7], 2.12% in assay [8], 3.13% in assay [9] and 2.02% in assay [10].

For `[O-][S+]1CCN(Cc2ccc(-c3ccc4ncnc(Nc5ccc(OCc6cccc(F)c6)c(Cl)c5)c4c3)o2)CC1`, the inhibition in assay [1] is -3.68%; in assay [2], 3.89%; in assay [3] it was 6.86%; in assay [4] it was 5.46%; in assay [5], 5.91%; in assay [6], 1.58%. Further, the inhibition in [7] was 7.69%; in assay [8], 5.02%; in [9], 6.64%; in [10], 2.49%.

For the compound `COc1cccc(-n2ncc3c(N/N=C/c4ccc(F)cc4)ncnc32)c1`, the inhibition in assay [1] turned out to be 5.5%; in assay [2], 44.1%; in assay [3], 79.3%; in [4] it was 51.2%; in [5], 84.5%; in assay [6] it was 51.7%. Also, the inhibition in [7] was determined as 85.4%; in [8] it was 63.6%; in assay [9] it was 88.8%; in assay [10], 12.8%.

Take `CCn1cc(-c2ccnc3[nH]ccc23)c(-c2cccc(NC(=O)Nc3ccc(OCc4ccccc4)cc3)c2)n1`: the inhibition in assay [1] is 3.29%; in [2], 1.22%; in assay [3], -1.34%; in assay [4], 1.15%; in assay [5] it was 3.55%; in assay [6], 1.36%. The inhibition in assay [7] is 3.02%; in assay [8] it was 0.71%; in [9], 2.72%; in assay [10], -0.6%.

As to `Fc1ccc(-c2nn3ccccc3c2-c2ccncc2)cc1`, the inhibition in [1] is -2%; in [2], 1.77%; in [3], 2.14%; in assay [4], 1.59%; in assay [5], 4.98%; in assay [6], -1.48%. Also, the inhibition in assay [7] worked out at 8.75%; in [8], 0.48%; in assay [9], 6.96%; in assay [10], 0.16%.

`CCn1c(-c2nonc2N)nc2ccccc21`: the inhibition in assay [1] was -4.14%; in assay [2], 3.43%; in assay [3], 2.16%; in assay [4] it was 3.5%; in assay [5] it was 0.21%; in assay [6] it was 2.29%. Also, the inhibition was -3.04% in [7], 4.29% in assay [8], 0.56% in assay [9] and 2.3% in assay [10].

As to `CNC(=O)c1cccc(C#Cc2cncnc2Nc2ccc(OCc3cccc(F)c3)c(Cl)c2)c1`, the inhibition is 0.68% in assay [1]; 0.14% in assay [2]; 0.64% in assay [3]; 0.79% in assay [4]; 1.44% in assay [5]; 0.11% in [6]. The inhibition stood at 2.15% in assay [7], 1.53% in assay [8], 2.58% in assay [9] and 1.23% in assay [10].

In the case of `CC(C)(CO)CNC(=O)c1ccc2c(c1)/C(=N/Nc1ccc(S(N)(=O)=O)cc1)C(=O)N2`, the inhibition is 1.5% in assay [1]; -0.35% in assay [2]; 9% in assay [3]; -2.04% in [4]; 9.98% in assay [5]; -0.43% in [6]. The inhibition was 9.9% in assay [7], -0.04% in assay [8], 9.08% in assay [9] and -2% in assay [10].

Consider `Cc1ccc(O)cc1Nc1ccnc2cc(-c3ccccn3)ccc12`, for which the inhibition in assay [1] is 4.08%; in [2], 93.5%; in assay [3], 96.2%; in assay [4], 94.7%; in assay [5] it was 97.2%; in assay [6], 93.6%. For the same compound, the inhibition in assay [7] was found to be 97.9%; in assay [8], 94%; in assay [9], 98%; in assay [10] it was 10.1%.

With `COc1cc(N2CCN(C(C)C)CC2)ccc1Nc1nc(Nc2ccc(F)cc2C(N)=O)c2cc[nH]c2n1`, the inhibition in assay [1] is 3.58%; in [2], -0.24%; in assay [3], 1.64%; in [4] it was 1.72%; in assay [5], 2.38%; in [6], 1.19%. The inhibition in assay [7] is 2.15%; in [8], 1.11%; in assay [9], 2.74%; in [10], -0.7%.

Consider `CC(=O)NCc1cccc(C#Cc2cncnc2Nc2ccc(OCc3cccc(F)c3)c(Cl)c2)c1`, for which the inhibition in assay [1] is -2.72%; in assay [2], -0.06%; in [3], 1.65%; in [4], 2.49%; in assay [5], -0.68%; in [6], 1.1%. Also, the inhibition in assay [7] was -0.38%; in assay [8] it was 2.02%; in assay [9], -0.7%; in assay [10], 2%.

As to `CC(C)COC(=O)c1ccc2c(c1)/C(=C/Nc1ccc(S(N)(=O)=O)cc1)C(=O)N2`, the inhibition worked out at 0.35% in assay [1]; 1.63% in assay [2]; 21.7% in [3]; 4.36% in assay [4]; 26.6% in assay [5]; 4.24% in assay [6]. Besides, the inhibition in assay [7] is 33.2%; in [8], 3.65%; in [9], 28.9%; in assay [10] it was 5.23%.

For the compound `COc1ccc(-c2cc3c(N)ncnc3o2)cc1`, the inhibition in [1] is -9.7%; in assay [2], 0.23%; in [3], 5.63%; in [4] it was -0.22%; in assay [5] it was 11%; in assay [6] it was 0.58%. For the same compound, the inhibition is 11.2% in assay [7], -0.72% in assay [8], 9.12% in assay [9] and 0.76% in assay [10].

`COc1ccc(-c2cc(-c3c[nH]nc3-c3ccccn3)ccn2)cc1`: the inhibition in assay [1] was -3.15%; in assay [2], 9.84%; in assay [3], 40.9%; in assay [4], 20.2%; in assay [5] it was 64.2%; in [6], 15.3%. For the same compound, the inhibition in [7] worked out at 63.3%; in assay [8], 10.8%; in assay [9], 41%; in assay [10], 3.29%.

Take `COc1cc(/C=N/Nc2ncnc3[nH]ncc23)ccc1O`: the inhibition in assay [1] was 4.44%; in assay [2], 36.5%; in [3] it was 83.4%; in assay [4], 45.9%; in assay [5], 87.6%; in assay [6], 42.9%. Besides, the inhibition turned out to be 87.9% in assay [7], 47.9% in assay [8], 88.3% in assay [9] and 8.14% in assay [10].

Turning to `O=C(O[C@H]1CN[C@H](C#Cc2cc3ncnc(Nc4ccc(Cc5ccccc5)cc4)c3s2)C1)N1CCOCC1`, the inhibition was -5.73% in assay [1]; -0.19% in assay [2]; -0.38% in assay [3]; -0.52% in assay [4]; 0.08% in assay [5]; -2.99% in [6]. Besides, the inhibition in assay [7] was -0.59%; in assay [8], -0.95%; in [9] it was 1.06%; in assay [10], 0.08%.

Regarding `COc1cc2c(cc1Nc1nc(Nc3ccsc3C(N)=O)c3cc[nH]c3n1)N(C(=O)CN(C)C)CCC2(C)C`, the inhibition in assay [1] was found to be 3.1%; in [2], 0.79%; in assay [3] it was 4.14%; in assay [4] it was 4.5%; in assay [5], 2.9%; in assay [6], 2.15%. Also, the inhibition in [7] amounted to 1.57%; in assay [8] it was 4.15%; in assay [9], 2.78%; in assay [10], 3.19%.

Consider `COc1cc2ncn(-c3cc(OCc4ccccc4C(F)(F)F)c(C(=O)N(C)C)s3)c2cc1OC`, for which the inhibition in assay [1] is -4.14%; in assay [2] it was 1.36%; in [3], 9.93%; in assay [4], 2.27%; in assay [5], 16.3%; in assay [6], 1.09%. Further, the inhibition in [7] is 14.9%; in assay [8], 2.35%; in [9], 13.2%; in [10] it was -0.89%.
